# Bioassay records deposited in PubChem by several laboratories.
# rCAG binder = binders of r(CAG) RNA repeats, primary screen, biochemical, fluorescence | r(CAG) RNA repeat, TO-PRO-1 dye displacement fluorescence | inhibition, % at 3 µM | actives 1.3% (n = 370,000);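 active means inhibition above the plate cutoff, the mean of all test compounds on that plate plus 3 SD, cut at about 35% in these data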;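 further: 0% = DMSO alone and 100% = 100 µM mitoxantrone as full dye displacement; higher means more dye released from RNA so lower well fluorescence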
# FAS-TE inh = FAS thioesterase domain inhibitors, primary screen, biochemical, fluorescence intensity, uHTS | recombinant FAS-TE, OMFH fluorogenic substrate, fluorescence endpoint | inhibition, % at 15 µM | actives 0.67% (n = 360,000);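 active means compounds whose normalised, plate-corrected inhibition of enzyme fluorescence in the single-dose primary screen is 50% or more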;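 further: 0% = DMSO with enzyme and 100% = substrate without enzyme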
# NR3A LBD binder = binders of NR3A ligand-binding domain, primary screen, biophysical, differential scanning fluorimetry, uHTS; Glutamate receptor ionotropic, NMDA 3A (GRIN3A) ligand-binding domain; NR3A LBD differential scanning fluorimetry, Tm shift; 0% = protein alone, 100% = glycine-bound protein; Tm shift relative to glycine control, % at 25 µM; actives 2.5% (n = 340,000); AID 1259313, 2017;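 active means melting temperature shift of at least 10% of the positive control shift, at one fixed dose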
# NadD inh = inhibitors of S. aureus NadD, primary screen, biochemical, colorimetric, uHTS; Nicotinate-nucleotide adenylyltransferase NadD (Staphylococcus aureus N315); actives 0.78% (n = 360,000); inhibition, % at 20 µM; AID 602399, 2012; purified NadD enzyme, colorimetric absorbance read-out; in the data active means inhibition above about 26%
# The depositor's hits bear a star; nt = no result shown. An excerpt weighted towards active compounds, which were near 4.3% of everything screened.
SMILES,rCAG binder,FAS-TE inh,NR3A LBD binder,NadD inh
O=C(CN(Cc1ccccc1)S(=O)(=O)c1ccccc1)N/N=C/c1ccc([N+](=O)[O-])cc1,10,29,10*,-1
O=C(Nc1ccc(F)cc1F)c1ccc(S(=O)(=O)N2CCCCC2)cc1,-1,4,-2,-4
COC(=O)c1cc2ccccc2c(-c2c(O)ccc3ccccc23)c1O,5,32,12*,4
CCc1cc(-c2[nH]ncc2-c2ccc(OC)cc2)c(O)cc1O,4,-160,41*,-4
CCOC(=O)c1c(NC(=O)CNC2CCCCC2)sc(C)c1C,-2,22,13*,0
Cc1cc(Nc2ncc(Cl)cc2Cl)n(-c2ccccc2)n1,0,3,11*,-2
COC(=O)[C@]12C[C@H](CC(=O)N3CCC(c4ccccc4)CC3)C(=O)N(Cc3cccc4ccccc34)C1=C[C@H](C1CCCC1)O[C@@H]2C,10,nt,nt,nt
Cc1c(NC(=O)C2CCCN(S(=O)(=O)c3ccc(F)cc3)C2)c(=O)n(-c2ccccc2)n1C (centres undefined),2,nt,nt,nt
COc1ccc(C(C)c2cc3c(cc2OCC(=O)O)OCO3)cc1 (centres undefined),10,nt,nt,nt
COC[C@@H]1CCCN1c1cccc2c1S(=O)(=O)N1CC[C@@H](C1)O2,6,nt,nt,nt
O=c1c2cc(N3CCOCC3)ccc2[nH]c(=S)n1Cc1ccc(Cl)cc1,7,22,38*,18
O=C(c1ccc2c(c1)OCO2)N1CCC2(CC1)Oc1ccc(F)cc1C(=O)C21CC(c2cccnc2)=NO1 (centres undefined),3,15,-5,9
Cc1ccc(-c2cc(C(=O)N3N=C(C(F)F)CC3(O)C(F)F)c3ccccc3n2)cc1C (centres undefined),13,37,35*,10
COc1ccc(NC(=O)N(C)[C@H]2C[C@H]3c4[nH]c5c(-c6cccc(C)c6)cccc5c4CCN3C(=O)[C@H]2[C@H](C)O)cc1,16,nt,nt,nt
COc1ccc(/C=C2\SC(=S)N(CCCC(=O)NNC(=O)c3ccccc3O)C2=O)cc1,2,4,6,38*
O=C(NC(=S)Nc1nc(-c2ccc(Br)cc2)cs1)c1ccco1,7,1,30*,6
CN(CCO)C1CN(Cc2cn(Cc3ccccc3C(F)(F)F)nn2)S(=O)(=O)C1 (centres undefined),4,nt,nt,nt
C=CCN1C(=O)[C@@H](CC(=O)N2CCN(C(=O)OCC)CC2)[C@]2(C(=O)OC)CCCCC=C12,3,nt,nt,nt
COc1ccc(-n2ncc3c(NCC(C)C)ncnc32)cc1,-4,5,17*,1
CCN(CC)c1ccc(C=C2C(=O)OC(C)(C(C)(C)C)OC2=O)cc1 (centres undefined),-2,-6,2,-6
O=S(=O)(c1ccc2nc(Nc3ccccc3)ccc2c1)N1CCCCC1,13,38,30*,10
O=C(NCc1ccco1)C(c1ccccc1F)N(Cc1cccnc1)C(=O)Cn1nnc2ccccc21 (centres undefined),0,2,11*,-5
O=C1CSc2ccc(C(=O)N3CCCC(C(=O)N4CCOCC4)C3)cc2N1 (centres undefined),2,nt,nt,nt
O=C(NC1CCCCN(Cc2ccc(Cl)cc2)C1=O)c1cccc2nsnc12 (centres undefined),5,nt,nt,nt
COc1ccc(/C=C/C(=O)Nc2cccc(F)c2)cc1S(=O)(=O)N1CCOCC1,6,5,10*,-10
SMILES,rCAG binder,FAS-TE inh,NR3A LBD binder,NadD inh
O=C1C=C(c2ccc3c(c2)OCO3)C[C@@H](c2ccc3c(c2)OCO3)C1,4,2,1,-9
Fc1ccc(Nc2nc(-c3cccnc3)cs2)cc1,-2,-2,-3,-5
O=C(Nc1nc2ncccn2c1-c1ccc(F)c(F)c1)c1ccccc1,2,nt,nt,nt
C=CCn1c(SCc2cccc(C(F)(F)F)c2)nnc1-c1ccc(OC)cc1,-4,nt,nt,nt
CC(C)(C)C(=O)Nc1nc2ccc(S(C)(=O)=O)cc2s1,1,-8,-1,3
Oc1ccc(N=C/C=C/c2cccc(Br)c2)cc1-c1nc2ccccc2s1,nt,20,-2,41*
Cc1cccc2c1CC(C)(C)N=C2C1=C(O)CCCC1=O,-2,-2,14*,-6
O=C(O)c1ccc(C=NN=C2c3ccccc3-c3ccccc32)cc1,17,8,28*,7
CCOc1ccc(OCc2ccc(C(=O)N3N=C(C(F)F)CC3(O)C(F)F)o2)cc1 (centres undefined),-5,8,-9,-4
COC(=O)c1cc2c(c3c4ccccc4n(S(=O)(=O)c4ccc(C)cc4)c13)C(=O)N(Cc1ccccc1)C2,20,nt,nt,nt
CCCn1c(=O)c2ccccc2n2c(SCCOc3ccc(OC)cc3)nnc12,-3,13,11*,-2
O=S1(=O)c2c(Oc3cccc4ccccc34)cccc2OC(COCc2ccccc2)CN1C1CCCC1 (centres undefined),8,26,18*,-1
CN(Cc1ccccc1)C(=O)OCc1cn(Cc2ccc(Cl)cc2)nn1,5,nt,nt,nt
N#C/C(=C\c1cccc2ccccc12)c1nn(-c2ccccc2)c(N)c1C#N,nt,nt,6,nt
CCn1c(C(C)NC(=O)c2cccs2)n[nH]c1=S (centres undefined),-1,-4,10*,-2
O=[N+]([O-])c1ccccc1NCCNc1ncc(C(F)(F)F)cc1Cl,1,19,-22,-5
COC(=O)C[C@@H]1CC[C@@H]2[C@@H](COc3ccc(NC(=O)c4ccc(F)cc4)cc3C(=O)N2C)O1,3,nt,nt,nt
O=C1N2Cc3ccccc3C2CS(=O)(=O)N1CCc1ccccc1 (centres undefined),-1,nt,nt,nt
CC(C)c1ccc(NC(=O)c2ccc(NS(C)(=O)=O)cc2)cc1,7,0,20*,-1
CC(=O)Nc1ccc(NC(=O)c2cc(-c3cc(C)c(C)cc3O)n[nH]2)cc1,11,-3,32*,-7
CCOc1ccc(-n2c(SCC(=O)Nc3ccc(Br)cc3)nc3n[nH]c(C)c3c2=N)cc1,9,-3,19*,9
CN(C)Cc1c(C(C)(C)O)[nH]c2cc(C(F)(F)F)ccc12,1,nt,nt,nt
CCCc1cc(=O)[nH]c(SCC(=O)Nc2cc(S(=O)(=O)N3CCOCC3)ccc2Cl)n1,16,-4,1,3
COC(=O)[C@]12C[C@H](CC(=O)NCC34CC5CC(CC(C5)C3)C4)C(=O)N(Cc3ccc(Cl)cc3Cl)C1=C[C@H](C(C)(C)C)O[C@@H]2C,2,nt,nt,nt
CCS(=O)(=O)C(C)(CCl)C(=O)Nc1ccc(C(=O)OC)cc1 (centres undefined),-1,-4,12*,0
SMILES,rCAG binder,FAS-TE inh,NR3A LBD binder,NadD inh
CCCCOc1ccc(C(=O)NC2CCCCN(Cc3cccc(Cl)c3)C2=O)cc1 (centres undefined),5,nt,nt,nt
Cc1nc(-c2ccccc2)nc2[nH]ccc(=O)c12,6,-2,10*,1
Cc1ccc(-c2cc(-c3cccc(F)c3)n[nH]2)c(O)c1,18,11,17*,-2
O=[N+]([O-])c1ccc(NN=Cc2cccc(O)c2)nc1,5,23,12*,0
COc1cccc([C@@H](NC(=O)C(F)(F)F)[C@@H]2CCCC=C2c2ccccc2)c1,2,nt,nt,nt
Cc1ccc(-c2nc(C3CCCN(S(=O)(=O)c4ccc(C)c(C)c4)C3)no2)cc1 (centres undefined),5,nt,nt,nt
COc1ccc(C(=O)COC(=O)CNC(=O)c2ccc(OC)cc2)cc1,-3,-1,11*,-1
CC(C)c1cc(C(C)C)n2nc(N)nc2n1,0,-6,10*,-7
